Drawing on ChEMBL document CHEMBL1961873, “Compounds: GSK PKIS; Assays: Nanosyn kinase panel” (2012), this text covers inhibition for five compounds.

Assay [1] addresses MAP/microtubule affinity-regulating kinase 3 (Homo sapiens) (UniProt P27448). The conditions noted are these: at 1 µM.
Assay [2] concerns the target T1, MAP/microtubule affinity-regulating kinase 4 (Homo sapiens) (UniProt Q96L34).
T1 sequence (whole entry): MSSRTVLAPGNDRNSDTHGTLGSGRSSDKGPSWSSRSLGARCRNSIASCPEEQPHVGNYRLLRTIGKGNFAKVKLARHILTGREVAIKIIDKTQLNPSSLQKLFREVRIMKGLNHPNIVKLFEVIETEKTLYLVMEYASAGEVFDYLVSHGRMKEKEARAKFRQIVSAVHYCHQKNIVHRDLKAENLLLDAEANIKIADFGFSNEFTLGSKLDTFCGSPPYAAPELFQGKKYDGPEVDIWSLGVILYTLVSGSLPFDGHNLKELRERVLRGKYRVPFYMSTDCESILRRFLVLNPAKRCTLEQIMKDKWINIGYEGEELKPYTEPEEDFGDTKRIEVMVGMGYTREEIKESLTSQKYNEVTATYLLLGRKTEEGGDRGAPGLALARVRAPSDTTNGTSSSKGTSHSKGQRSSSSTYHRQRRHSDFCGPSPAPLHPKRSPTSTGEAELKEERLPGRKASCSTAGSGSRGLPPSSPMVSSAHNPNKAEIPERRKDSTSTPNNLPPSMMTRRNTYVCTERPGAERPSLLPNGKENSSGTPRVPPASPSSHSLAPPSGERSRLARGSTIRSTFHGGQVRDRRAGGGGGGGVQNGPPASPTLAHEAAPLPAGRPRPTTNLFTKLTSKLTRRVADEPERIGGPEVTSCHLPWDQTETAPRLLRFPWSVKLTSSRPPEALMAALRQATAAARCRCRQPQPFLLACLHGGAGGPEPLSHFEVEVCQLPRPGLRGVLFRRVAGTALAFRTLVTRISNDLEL
The conditions noted are these: at 0.1 µM.

The target in assay [3] is T1, MAP/microtubule affinity-regulating kinase 4 (Homo sapiens). The conditions noted are these: at 1 µM.
Assay [4] has as its target Maternal embryonic leucine zipper kinase (Homo sapiens) (UniProt Q14680). The conditions noted are these: at 0.1 µM.
Assay [5] has the same target. The conditions noted are these: at 1 µM.
The target of assay [6] is MAP kinase-interacting serine/threonine-protein kinase 1 (Homo sapiens) (UniProt Q9BUB5). The conditions noted are these: at 0.1 µM.
The target is the same in assay [7]. The conditions noted are these: at 1 µM.
Assay [8] concerns the target MAP kinase-interacting serine/threonine-protein kinase 2 (Homo sapiens) (UniProt Q9HBH9). The conditions noted are these: at 0.1 µM.
For assay [9] the target is unchanged. The conditions noted are these: at 1 µM.
Assay [10] deals with Serine/threonine-protein kinase MARK2 (Homo sapiens) (UniProt Q7KZI7). The conditions noted are these: at 0.1 µM.
The target is the same in assay [11]. The conditions noted are these: at 1 µM.
Assay [12] concerns the target PAS domain-containing serine/threonine-protein kinase (Homo sapiens) (UniProt Q96RG2). The conditions noted are these: at 0.1 µM.
For assay [13] the target is unchanged. The conditions noted are these: at 1 µM.
Assay [14] has as its target Phosphorylase b kinase gamma catalytic chain, skeletal muscle/heart isoform (Homo sapiens) (UniProt Q16816). The conditions noted are these: at 0.1 µM.
For assay [15] the target is unchanged. The conditions noted are these: at 1 µM.
In assay [16] the target is T2, Phosphorylase b kinase gamma catalytic chain, liver/testis isoform (Homo sapiens) (UniProt P15735).
T2 sequence (whole entry): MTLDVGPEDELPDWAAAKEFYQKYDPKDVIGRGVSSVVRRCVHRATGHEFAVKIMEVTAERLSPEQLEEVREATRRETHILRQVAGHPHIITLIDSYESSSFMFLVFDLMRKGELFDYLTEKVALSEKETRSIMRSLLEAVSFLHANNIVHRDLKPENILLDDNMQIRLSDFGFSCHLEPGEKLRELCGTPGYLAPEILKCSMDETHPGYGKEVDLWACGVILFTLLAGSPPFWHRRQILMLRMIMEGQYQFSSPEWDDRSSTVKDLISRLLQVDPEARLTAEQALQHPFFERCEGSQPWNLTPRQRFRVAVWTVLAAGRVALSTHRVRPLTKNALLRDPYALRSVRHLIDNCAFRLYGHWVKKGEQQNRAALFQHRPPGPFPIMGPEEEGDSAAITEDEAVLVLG
The conditions noted are these: at 0.1 µM.

Assay [17] has as its target T2, Phosphorylase b kinase gamma catalytic chain, liver/testis isoform (Homo sapiens). The conditions noted are these: at 1 µM.
Assay [18] deals with Serine/threonine-protein kinase pim-1 (Homo sapiens) (UniProt P11309). The conditions noted are these: at 0.1 µM.
The target is the same in assay [19]. The conditions noted are these: at 1 µM.
For assay [20], the target named is Serine/threonine-protein kinase pim-2 (Homo sapiens) (UniProt Q9P1W9). The conditions noted are these: at 0.1 µM.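 Note: reported value is the mean percent inhibition of PIM2, measured in the GSK PKIS kinase inhibitor set screen.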
Sequence of Serine/threonine-protein kinase pim-2 (Homo sapiens) (Q9P1W9 whole entry, looked up): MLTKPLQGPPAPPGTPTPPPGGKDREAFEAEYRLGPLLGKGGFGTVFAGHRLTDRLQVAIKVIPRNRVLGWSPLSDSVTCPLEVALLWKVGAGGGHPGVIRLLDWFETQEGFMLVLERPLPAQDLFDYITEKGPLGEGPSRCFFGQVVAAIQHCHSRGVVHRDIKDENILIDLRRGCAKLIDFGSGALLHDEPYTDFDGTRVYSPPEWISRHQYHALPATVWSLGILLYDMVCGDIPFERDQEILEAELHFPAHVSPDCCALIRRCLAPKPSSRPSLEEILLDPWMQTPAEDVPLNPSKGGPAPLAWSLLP

Sequence of MAP/microtubule affinity-regulating kinase 3 (Homo sapiens) (P27448 whole entry, looked up): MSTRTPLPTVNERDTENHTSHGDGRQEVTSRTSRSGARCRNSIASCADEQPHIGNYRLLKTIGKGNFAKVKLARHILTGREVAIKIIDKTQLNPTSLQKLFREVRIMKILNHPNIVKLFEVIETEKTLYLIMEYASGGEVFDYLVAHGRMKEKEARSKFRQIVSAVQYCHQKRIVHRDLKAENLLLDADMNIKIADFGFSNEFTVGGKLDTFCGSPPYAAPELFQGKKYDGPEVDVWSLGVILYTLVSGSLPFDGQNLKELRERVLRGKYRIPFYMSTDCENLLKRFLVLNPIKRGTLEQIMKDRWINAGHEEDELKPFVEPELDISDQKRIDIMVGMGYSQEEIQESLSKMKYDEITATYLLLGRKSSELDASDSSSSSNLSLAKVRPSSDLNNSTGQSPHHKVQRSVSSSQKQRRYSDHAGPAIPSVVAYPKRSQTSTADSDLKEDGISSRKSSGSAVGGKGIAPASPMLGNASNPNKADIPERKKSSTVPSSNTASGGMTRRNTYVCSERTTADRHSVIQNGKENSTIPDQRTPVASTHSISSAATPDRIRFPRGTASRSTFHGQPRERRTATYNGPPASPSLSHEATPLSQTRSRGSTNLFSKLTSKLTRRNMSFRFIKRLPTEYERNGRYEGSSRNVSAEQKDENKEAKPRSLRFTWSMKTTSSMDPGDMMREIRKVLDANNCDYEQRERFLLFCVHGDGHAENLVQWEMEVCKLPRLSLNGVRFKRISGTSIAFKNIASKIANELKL
Sequence of Serine/threonine-protein kinase MARK2 (Homo sapiens) (Q7KZI7 whole entry): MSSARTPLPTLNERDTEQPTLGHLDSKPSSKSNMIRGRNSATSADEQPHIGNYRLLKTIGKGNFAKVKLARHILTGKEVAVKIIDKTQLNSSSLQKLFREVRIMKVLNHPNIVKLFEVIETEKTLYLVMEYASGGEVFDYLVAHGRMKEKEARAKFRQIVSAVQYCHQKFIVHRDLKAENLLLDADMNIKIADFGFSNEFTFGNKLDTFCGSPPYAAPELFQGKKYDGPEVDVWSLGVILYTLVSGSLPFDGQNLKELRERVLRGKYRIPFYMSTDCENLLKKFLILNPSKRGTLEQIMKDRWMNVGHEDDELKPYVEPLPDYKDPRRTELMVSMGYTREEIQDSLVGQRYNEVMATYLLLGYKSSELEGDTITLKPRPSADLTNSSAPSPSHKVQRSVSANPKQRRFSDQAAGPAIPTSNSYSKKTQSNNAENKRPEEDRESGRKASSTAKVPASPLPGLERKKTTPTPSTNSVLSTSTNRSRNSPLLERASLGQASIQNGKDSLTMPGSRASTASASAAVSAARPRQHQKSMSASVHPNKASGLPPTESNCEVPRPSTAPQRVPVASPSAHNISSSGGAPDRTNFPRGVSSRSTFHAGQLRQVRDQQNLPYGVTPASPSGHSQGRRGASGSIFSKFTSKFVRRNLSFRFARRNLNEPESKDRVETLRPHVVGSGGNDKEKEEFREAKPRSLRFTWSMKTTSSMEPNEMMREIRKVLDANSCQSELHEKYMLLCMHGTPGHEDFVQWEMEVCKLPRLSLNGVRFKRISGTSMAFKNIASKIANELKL
Sequence of MAP kinase-interacting serine/threonine-protein kinase 2 (Homo sapiens) (Q9HBH9 whole entry, looked up): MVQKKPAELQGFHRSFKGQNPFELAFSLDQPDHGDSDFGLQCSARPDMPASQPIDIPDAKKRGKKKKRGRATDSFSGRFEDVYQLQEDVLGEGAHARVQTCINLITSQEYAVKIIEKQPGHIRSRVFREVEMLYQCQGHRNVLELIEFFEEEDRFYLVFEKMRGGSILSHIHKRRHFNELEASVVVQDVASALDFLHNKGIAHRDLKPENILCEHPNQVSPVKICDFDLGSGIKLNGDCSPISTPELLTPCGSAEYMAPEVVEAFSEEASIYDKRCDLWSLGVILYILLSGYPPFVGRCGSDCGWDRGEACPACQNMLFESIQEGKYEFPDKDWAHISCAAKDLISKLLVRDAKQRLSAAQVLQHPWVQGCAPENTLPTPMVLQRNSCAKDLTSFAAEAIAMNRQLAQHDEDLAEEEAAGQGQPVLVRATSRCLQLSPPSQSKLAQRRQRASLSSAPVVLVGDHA
Sequence of Phosphorylase b kinase gamma catalytic chain, skeletal muscle/heart isoform (Homo sapiens) (Q16816 whole entry, looked up, canonical isoform): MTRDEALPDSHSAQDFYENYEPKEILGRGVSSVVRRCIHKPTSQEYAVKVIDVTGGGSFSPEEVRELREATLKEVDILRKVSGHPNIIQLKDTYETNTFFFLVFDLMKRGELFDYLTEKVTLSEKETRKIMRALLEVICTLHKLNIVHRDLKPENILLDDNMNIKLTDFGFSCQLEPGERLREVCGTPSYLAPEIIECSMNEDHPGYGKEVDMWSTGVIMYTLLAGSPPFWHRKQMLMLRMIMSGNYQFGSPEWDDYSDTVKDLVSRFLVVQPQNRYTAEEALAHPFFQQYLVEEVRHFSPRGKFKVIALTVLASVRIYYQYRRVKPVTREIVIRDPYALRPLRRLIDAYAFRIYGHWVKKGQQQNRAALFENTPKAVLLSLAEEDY
Sequence of Serine/threonine-protein kinase pim-1 (Homo sapiens) (P11309 whole entry, looked up): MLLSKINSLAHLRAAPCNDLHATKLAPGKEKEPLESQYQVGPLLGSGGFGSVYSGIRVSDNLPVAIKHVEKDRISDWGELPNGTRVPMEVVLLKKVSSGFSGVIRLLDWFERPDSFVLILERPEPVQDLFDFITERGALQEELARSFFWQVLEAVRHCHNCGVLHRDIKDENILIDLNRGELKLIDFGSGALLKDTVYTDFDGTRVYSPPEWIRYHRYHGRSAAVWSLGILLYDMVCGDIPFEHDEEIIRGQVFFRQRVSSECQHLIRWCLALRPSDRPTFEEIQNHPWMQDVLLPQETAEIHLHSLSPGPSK
Sequence of Maternal embryonic leucine zipper kinase (Homo sapiens) (Q14680 whole entry, looked up): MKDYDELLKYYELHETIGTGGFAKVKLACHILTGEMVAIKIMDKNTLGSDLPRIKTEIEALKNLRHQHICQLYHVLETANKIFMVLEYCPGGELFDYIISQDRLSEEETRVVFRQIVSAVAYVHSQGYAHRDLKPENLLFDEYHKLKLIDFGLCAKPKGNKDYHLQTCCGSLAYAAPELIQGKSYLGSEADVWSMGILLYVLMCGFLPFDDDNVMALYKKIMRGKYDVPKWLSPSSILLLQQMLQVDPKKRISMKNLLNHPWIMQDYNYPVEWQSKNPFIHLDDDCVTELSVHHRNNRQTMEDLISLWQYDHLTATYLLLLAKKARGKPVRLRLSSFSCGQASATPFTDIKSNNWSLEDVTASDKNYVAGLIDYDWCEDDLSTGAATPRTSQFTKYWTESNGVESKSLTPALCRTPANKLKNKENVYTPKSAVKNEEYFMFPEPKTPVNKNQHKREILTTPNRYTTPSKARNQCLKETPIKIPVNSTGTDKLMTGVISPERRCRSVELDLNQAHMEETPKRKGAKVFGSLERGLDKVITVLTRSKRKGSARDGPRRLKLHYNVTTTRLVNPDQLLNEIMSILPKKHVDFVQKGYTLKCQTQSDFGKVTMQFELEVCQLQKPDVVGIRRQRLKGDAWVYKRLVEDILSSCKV
Sequence of PAS domain-containing serine/threonine-protein kinase (Homo sapiens) (Q96RG2 whole entry, the tested form may be a part): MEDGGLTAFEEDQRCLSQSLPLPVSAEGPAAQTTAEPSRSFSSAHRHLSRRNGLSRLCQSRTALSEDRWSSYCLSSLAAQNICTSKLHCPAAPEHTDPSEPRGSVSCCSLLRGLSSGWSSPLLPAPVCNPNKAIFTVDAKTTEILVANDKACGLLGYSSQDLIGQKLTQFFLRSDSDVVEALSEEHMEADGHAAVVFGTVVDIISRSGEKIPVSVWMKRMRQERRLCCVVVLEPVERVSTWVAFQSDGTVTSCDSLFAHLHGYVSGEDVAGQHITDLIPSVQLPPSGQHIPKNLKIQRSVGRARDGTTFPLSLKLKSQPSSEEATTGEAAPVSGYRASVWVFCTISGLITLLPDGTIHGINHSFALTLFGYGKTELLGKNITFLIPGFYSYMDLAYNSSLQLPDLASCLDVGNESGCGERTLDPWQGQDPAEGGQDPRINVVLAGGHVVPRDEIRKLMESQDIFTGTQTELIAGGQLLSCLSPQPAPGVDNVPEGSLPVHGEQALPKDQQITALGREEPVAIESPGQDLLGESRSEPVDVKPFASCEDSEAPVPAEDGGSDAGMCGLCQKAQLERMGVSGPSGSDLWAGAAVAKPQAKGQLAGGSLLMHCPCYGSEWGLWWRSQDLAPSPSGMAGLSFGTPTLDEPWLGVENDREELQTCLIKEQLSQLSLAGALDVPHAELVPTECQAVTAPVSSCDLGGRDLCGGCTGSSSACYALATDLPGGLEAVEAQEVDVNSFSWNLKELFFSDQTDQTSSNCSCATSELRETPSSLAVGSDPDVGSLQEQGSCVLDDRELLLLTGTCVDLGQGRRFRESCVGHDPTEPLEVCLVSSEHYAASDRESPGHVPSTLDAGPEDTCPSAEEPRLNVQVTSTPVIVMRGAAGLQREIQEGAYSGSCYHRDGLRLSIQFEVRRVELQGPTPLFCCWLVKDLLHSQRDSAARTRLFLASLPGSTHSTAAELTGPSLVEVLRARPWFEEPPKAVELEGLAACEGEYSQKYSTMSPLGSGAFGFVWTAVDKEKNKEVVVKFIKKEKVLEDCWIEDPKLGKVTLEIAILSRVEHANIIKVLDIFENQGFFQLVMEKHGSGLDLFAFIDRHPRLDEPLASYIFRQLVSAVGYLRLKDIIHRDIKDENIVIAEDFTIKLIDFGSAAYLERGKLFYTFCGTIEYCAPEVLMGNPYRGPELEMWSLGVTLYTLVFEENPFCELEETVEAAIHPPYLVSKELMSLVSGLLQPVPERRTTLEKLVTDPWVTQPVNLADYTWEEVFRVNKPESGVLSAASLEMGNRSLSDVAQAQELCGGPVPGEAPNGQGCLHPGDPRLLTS

In the case of `CCn1c(-c2nonc2N)nc2cncc(C(=O)N3CC[C@H](N)C3)c21`, the inhibition stood at 4.57% in assay [1]; 2.19% in [2]; 4.51% in [3]; 14.8% in assay [4]; 60.6% in [5]; 3.74% in assay [6]. Further, the inhibition in assay [7] turned out to be 9.55%; in [8], 2.07%; in assay [9], 10.8%; in assay [10], 1.6%; in assay [11] it was 7.14%; in assay [12], 0.29%. Moreover, the inhibition is 22.9% in assay [13]; 6.12% in [14]; 6.32% in assay [15]; 6.67% in [16]; 5.58% in [17]; 74.1% in assay [18]. Also, the inhibition in assay [19] was 94.2%; in assay [20], 9.73%.
Take `COC(=O)Nc1nc2cc(Oc3cccc(NC(=O)Nc4cc(C(F)(F)F)ccc4F)c3)ccc2[nH]1`: the inhibition in assay [1] is 1.94%; in assay [2] it was 1.07%; in assay [3], 2.15%; in [4], -0.49%; in [5] it was 1.36%; in assay [6], 1.02%. The inhibition in [7] is 1.01%; in assay [8], 3.02%; in assay [9], -0.05%; in assay [10] it was 0.89%; in assay [11] it was 0.86%; in assay [12], 0.12%. The inhibition in assay [13] is 0.57%; in assay [14] it was 2.73%; in assay [15], 2.22%; in assay [16], -0.89%; in assay [17], -1.83%; in assay [18] it was -0.25%. Further, the values for the inhibition in assay [19] and in assay [20] were 0.39% and -0.3%, respectively.
For the compound `COc1cccc(-n2ncc3c(N/N=C/c4cccc(F)c4)ncnc32)c1`, the inhibition is -1.64% in assay [1]; 1.82% in [2]; 5.56% in assay [3]; 4.24% in [4]; 11% in assay [5]; 2.81% in [6]. Besides, the inhibition in assay [7] was 11.8%; in [8], 1.92%; in [9], 6.42%; in [10], 0.05%; in assay [11], 2.5%; in assay [12] it was -0.33%. Further, the inhibition in assay [13] was -1.6%; in assay [14], 5.06%; in assay [15] it was 9%; in [16] it was 2.06%; in [17], 1.7%; in assay [18], -0.24%. The results for the inhibition in [19] and in assay [20] were 0.52% and -3.26%, respectively.
Turning to `O=C1NC(=O)C(c2cccc(Cl)c2)=C1Nc1ccc(O)c(Cl)c1`, the inhibition in [1] was determined as 18.6%; in assay [2], 2.36%; in assay [3], 17.3%; in assay [4], 0.77%; in assay [5] it was 6.85%; in assay [6] it was 0.35%. The inhibition is 7.25% in assay [7]; 0.54% in assay [8]; 1.96% in assay [9]; 0.55% in assay [10]; 16.3% in assay [11]; 1.02% in assay [12]. The inhibition in [13] is 0.49%; in [14], 2.04%; in assay [15], 6.07%; in assay [16], 1.35%; in assay [17], -1.03%; in assay [18] it was 1.35%. In addition, the figures for the inhibition in assay [19] and in [20] were 3.87% and 0.87%, respectively.
`COc1cc2ncn(-c3cc(OCc4ccccc4C(F)(F)F)c(C(N)=O)s3)c2cc1OC`: the inhibition is 21.5% in assay [1]; 5.05% in [2]; 18.4% in assay [3]; 5.92% in assay [4]; 10.3% in assay [5]; 2.99% in assay [6]. Further, the inhibition in [7] is 7.06%; in [8], 2.21%; in [9] it was 7.89%; in assay [10], 2.29%; in assay [11], 12.2%; in assay [12], -0.15%. The inhibition in assay [13] is 0.3%; in assay [14], 6.17%; in assay [15], 8.75%; in assay [16], 5.36%; in [17], 6.56%; in assay [18], -0.79%. The results for the inhibition in assay [19] and in assay [20] were 2.8% and -3.6%, respectively.
